In PubChem BioAssay (NCI):
Compounds without any hit were thinned out: in the full panel of roughly 79,000, 15% have a hit. Rule as the data show it: active = growth inhibition above about 70%; inactive = the rest.

Columns and labels:
[1] = NCI Yeast Anticancer Drug Screen. Data for the rad50 strain (AID 155);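 also: 0% = growth of vehicle-only cultures of the same strain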; conditions: S. cerevisiae rad50 strain growth inhibition; at 50.0 µM; active compounds read high
In short: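 Cells are treated with compound, grown, and their growth is then scored against vehicle-only cultures of the same repair-deficient yeast strain.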

[2] = NCI Yeast Anticancer Drug Screen. Data for the mec2-1 strain (AID 157); conditions: S. cerevisiae mec2-1 strain, at 50.0 µM, active compounds read high
In short: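 Using mec2-1 yeast: add compound, measure growth, express inhibition versus vehicle-treated cultures.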

[3] = NCI Yeast Anticancer Drug Screen. Data for the sgs1 mgt1 strain (AID 161);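 also: 0% = growth of cultures given vehicle only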; conditions: S. cerevisiae sgs1 mgt1 strain, at 50.0 µM, active compounds read high
In short: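 Yeast cells carrying a defined DNA-repair defect were exposed to test compounds. Growth inhibition was measured relative to vehicle-treated controls.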

[4] = NCI Yeast Anticancer Drug Screen. Data for the cln2 rad14 strain (AID 165);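 also: 0% = growth equal to vehicle treated cultures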; conditions: S. cerevisiae cln2 rad14 strain, at 50.0 µM, active compounds read high
In short: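 Yeast strain cln2 rad14, bearing defects in cell cycle control and DNA repair, serves as the test system; values reflect growth inhibition compared with vehicle.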

[5] = NCI Yeast Anticancer Drug Screen. Data for the bub3 strain (AID 167); conditions: S. cerevisiae bub3 mutant strain, at 50.0 µM, active compounds read high
In short: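 Part of a panel of yeast mutants defective in DNA damage repair or cell cycle regulation. Each strain is grown with compound, and inhibition is calculated relative to solvent-treated cultures.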

[6] = NCI Yeast Anticancer Drug Screen. Data for the mlh1 rad18 strain (AID 175); conditions: S. cerevisiae mlh1 rad18 strain growth inhibition; at 50.0 µM; active compounds read high
In short: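 Steps: expose repair-defective yeast to compound; measure growth; express inhibition against vehicle-treated controls.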

Measured: growth inhibition

CCC(C)C(N)C1=NC(C(=O)NC(CC(C)C)C(=O)NC(CCC(=O)O)C(=O)NC(C(=O)NC2CCCCNC(=O)C(CC(N)=O)NC(=O)C(CC(=O)O)NC(=O)C(Cc3cnc[nH]3)NC(=O)C(Cc3ccccc3)NC(=O)C(C(C)CC)NC(=O)C(CCCN)NC2=O)C(C)CC)CS1 (stereo not given)
inactive: [1] 12.9% | [2] -24.9% | [3] 0.2% | [4] 25.6% | [5] -15.2% | [6] -7.3%

FC(F)(F)c1cccc(NC(=S)N2CCOCC2)c1
inactive: [1] 0.35% | [2] -2% | [3] 1.05% | [4] -4.2% | [5] 0.3% | [6] -11.7%

CCCCCCCCC(=O)c1ccc(N=Nc2ccc(OCC)cc2)cc1
inactive: [1] -6% | [2] 12.9% | [3] -5.5% | [4] -8.55% | [5] 3.15% | [6] -14.8%

O/N=C1\c2ccccc2-c2cccc(I)c21
inactive: [1] 23.4% | [2] -5.25% | [3] 7.8% | [4] 1.5% | [5] 1.1% | [6] 5.5%

O=C1c2ccccc2C(=O)N1C[P+](c1ccccc1)(c1ccccc1)c1ccccc1
inactive: [1] 41.9% | [2] 28.8% | [3] 32.4% | [4] 16.2% | [5] 2.25% | [6] 12.4%

Cc1cc([N+](=O)[O-])ccc1N=Nc1ccc([N+](=O)[O-])cc1C
inactive: [1] -0.6% | [2] -1.9% | [3] 1.2% | [4] -49.1% | [5] 5.4% | [6] -8.65%

CCCCCCCCCCCCCCCC(=O)OCC(O)C1OC(=O)C(O)=C1O (stereo not given)
inactive: [1] 28.1% | [2] -0.75% | [3] 4.6% | [4] 9.15% | [5] 24.2% | [6] 46.7%

C#CCn1cc(F)c(=O)n(CC#C)c1=O
inactive: [1] -50.2% | [2] -30.8% | [3] -4.55% | [4] -33.9% | [5] -0.05% | [6] -2.05%

Cc1csc(-c2ccncc2)n1
inactive: [1] 6.05% | [2] 6.9% | [3] -1.55% | [4] -8.3% | [5] 20.5% | [6] -5.35%

CC1(C)CC(=O)C2=C(SC3=C(C2)C(=O)CC(C)(C)S3)S1
inactive: [1] -5.75% | [2] -2.5% | [3] 2.8% | [4] -7.25% | [5] -9.85% | [6] -3.3%

CCOC(=O)c1nc2ccccc2nc1NCc1ccc(Cl)cc1Cl
inactive: [1] 6.45% | [2] 19% | [3] -24.7% | [4] 8% | [5] -16.6% | [6] -30.9%

O=C(O)Cn1ccc(=O)c2cc([N+](=O)[O-])ccc21
inactive: [1] 41% | [2] 15.4% | [3] -11.1% | [4] 12.7% | [5] 24.9% | [6] -49%

COc1cc(/C=N/N2CC(=O)N(c3ccccc3)CC2=O)cc(OC)c1
inactive: [1] -469% | [2] 18.1% | [3] 23.7% | [4] 7.1% | [5] 10.8% | [6] 13.1%

O=C(N/N=C/c1ccccc1)C1CC1
inactive: [1] 9.35% | [2] -10.2% | [3] 10.2% | [4] 8% | [5] 9.35% | [6] 1.85%

O=[N+]([O-])c1cccc(/C=C/c2cc(N(CCO)CCO)c3ccccc3n2)c1
inactive: [1] 48.1% | [2] 12.8% | [3] 11.1% | [4] 3.5% | [5] -6.6% | [6] 22.2%

CCOc1cc2c(cc1O)C(O)C[C@@H]1[C@@H]2CC[C@]2(C)[C@@H](O)CC[C@@H]12 (stereo not given in full)
inactive: [1] 14.8% | [2] -7.9% | [3] 22.7% | [4] 11.9% | [5] 24.2% | [6] 25.1%

O=c1c(SCc2ccc(Cl)c(Cl)c2)c(SCc2ccc(Cl)c(Cl)c2)cnn1-c1ccccc1
inactive: [1] -8.5% | [2] -11.5% | [3] -6.05% | [4] -1.6% | [5] -13.4% | [6] 15.3%

O=C(CCn1[nH]c(=O)c(Cl)c(Cl)c1=O)NOCCCc1ccccc1
inactive: [1] 0.3% | [2] -21.7% | [3] -8.5% | [4] -7.95% | [5] 4.3% | [6] -11.6%

N[C@@H](CO)[C@@H](O)c1ccc([N+](=O)[O-])cc1
inactive: [1] 1.5% | [2] -7.7% | [3] -3.9% | [4] -38.5% | [5] 1.5% | [6] -4.6%

CCN(CC)CCSSCCN(CC)CC
inactive: [1] -9% | [2] 3.7% | [3] -7.05% | [4] -15.2% | [5] 2.35% | [6] 5.3%
